Test results from the supplement of paper PMC13380429.

Tested on: Vero E6 infected with SARS-CoV-2
Test: inhibition of SARS-CoV-2 cytopathic effect; higher = more antiviral protection, active = above 15
Conditions: 48 h

Measured: inhibition of SARS-CoV-2 cytopathic effect

O=C(COP(=O)(O)O)[C@@H](O)[C@H](O)[C@H](O)COP(=O)(O)O [fosfructose]
inactive: 1 nM -6.09% | 8.33 nM -3.73% | 100 nM -0.5% | 833.33 nM 1.38% | 10000 nM -1.68%

Cc1ccc(/C=N/NC(=O)c2ccccc2Oc2ccccc2)o1
inactive: 1 nM -1.75% | 8.33 nM -0.44% | 100 nM -0.55% | 833.33 nM 0.13% | 10000 nM 0.97%

CN1C(=O)N(c2ccc(C#N)c(C(F)(F)F)c2)C(=O)[C@]1(CO)c1ccccc1 [GLPG0492-R-enantiomer]
inactive: 1 nM 2.05% | 8.33 nM 2.68% | 100 nM 0.3% | 833.33 nM 1.61% | 10000 nM 2.02%

O=C(C[S+]([O-])Cc1ccco1)NC/C=C\COc1cc(CN2CCCCC2)ccn1 (stereo not given) [lafutidine]
inactive: 1 nM -0.4% | 8.33 nM 5.21% | 100 nM 1.21% | 833.33 nM 5.01% | 10000 nM 3.05%

CC(C)CN(C[C@@H](OP(=O)(O)O)[C@H](Cc1ccccc1)NC(=O)O[C@H]1CCOC1)S(=O)(=O)c1ccc(N)cc1 [fosamprenavir]
inactive: 1 nM -0.69% | 8.33 nM 0.83% | 100 nM 0.76% | 833.33 nM -0.52% | 10000 nM -2.55%

O=C(/C=C\n1cnc(-c2cc(C(F)(F)F)cc(C(F)(F)F)c2)n1)N1CC(F)(F)C1
inactive: 1 nM 2.37% | 8.33 nM -1.09% | 100 nM -2.84% | 833.33 nM -7.74% | 10000 nM -16.6%

COc1cc(NC(=O)c2ccc(-c3ccc(Cl)cc3)o2)cc(OC)c1
inactive: 1 nM 1.92% | 8.33 nM 0.3% | 100 nM 0.76% | 833.33 nM 0.19% | 10000 nM 0.71%
